The results in this text go back to PubChem BioAssay (Tox21).

Experiment [1] is described as follows: qHTS assay to identify small molecule antagonists of the estrogen receptor alpha (ER-alpha) signaling pathway using the BG1 cell line in the presence of 0.1 nM 17-beta-estradiol - cell viability counter screen (AID 1259241). Further: nearly all actives have a fitted effect of over 40% in size. Further: potency means the concentration at half of the fitted maximal effect. In outline: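 VM7Luc4E2 cells (endogenous ER-alpha, 4×ERE-luciferase), hormone-starved 5 days in charcoal-stripped FBS, were treated with compounds plus 0.1 nM 17beta-estradiol for 22 hr at 37C; viability read in same wells as CellTiter-Fluor live-cell protease fluorescence.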

A short description of experiment [2]: qHTS assay to identify small molecule HDAC inhibitors (AID 1259364). Further: potency means the concentration at half of the fitted maximal effect.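 Further: wild-type HCT-116 cells with endogenous class I/II HDAC activity; nearly all actives have a fitted effect of over 45% in size.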 In outline: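 Read-out: luminescence of HDAC-Glo I/II reagent, 30 min RT, reflecting class I/II deacetylase activity in whole HCT-116 cells pre-exposed 2 h to DMSO-dissolved compounds.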
Experiment [3] in a line: qHTS assay to identify small molecule agonists of the sonic hedgehog signaling (Shh) pathway - cell viability counter screen (AID 1259366). Further: nearly all actives have a fitted effect of over 50% in size. Further: potency means the concentration at half of the fitted maximal effect. In outline:
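NIH/3T3-derived 3T3 Gli1-Luc cells (stable Gli1-responsive firefly luciferase reporter) were seeded, rested 4 hr at 37 C/5% CO2, then exposed to compounds in DMSO for 24 hr; viability was read by CellTiter-Fluor fluorescence in the same wells.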

The nature of experiment [4]: qHTS assay to identify small molecule antagonists of the sonic hedgehog signaling (Shh) pathway - cell viability counter screen (AID 1259367). Further: nearly all actives have a fitted effect of over 55% in size. Further: potency means the concentration at half of the fitted maximal effect. In outline: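 Seed 3T3 Gli1-Luc cells at 2,000 per well; incubate 4 hr; add compound in DMSO, then conditioned medium; incubate at 37C with 5% CO2; add CellTiter-Fluor after 23 hr; read fluorescence 1 hr later.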
Experiment [5] can be described thus: qHTS assay to identify small molecule agonists of the sonic hedgehog signaling (Shh) pathway (AID 1259368; calls by dose curve; further: series mostly up to about 92 µM; nearly all actives have a fitted effect of over 15% in size). In outline: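 A Gli1 transcriptional response element controlled firefly luciferase in 3T3Gli1-Luc cells. Compounds and a positive control were added 4 hr after plating, and cells were incubated a further 24 hr at 37 C before luminescence detection.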
Experiment [6] in a line: qHTS assay to identify small molecule antagonists of the sonic hedgehog signaling (Shh) pathway (AID 1259369; calls by dose curve; further: nearly all actives have a fitted effect of over 45% in size; further: potency means the concentration at half of the fitted maximal effect). In outline: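 For antagonist detection, the reporter line received test compounds together with conditioned medium, incubated 24hr at 37 C, 5% CO2, then luminescence was recorded following 30min room-temperature luciferase reagent incubation.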
Experiment [7] can be described thus: qHTS assay to identify small molecule agonists of the androgen receptor (AR) signaling pathway in the presence of an antagonist - cell viability counter screen (AID 1259379). Further: nearly all actives have a fitted effect of over 25% in size. Further: potency means the concentration at half of the fitted maximal effect. In outline: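 Seed MDA-kb2 at 3,000 cells/well; incubate 5 hr, 37C, 0% CO2. Add nilutamide to 3.0uM final, then pin compounds at 15 concentrations. Incubate 16 hr. Add CellTiter-Fluor at 15 hr, read fluorescence after 1 hr.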

Experiment [8] in a line: qHTS assay to identify small molecule agonists of the estrogen receptor beta (ER-beta) signaling pathway - cell viability counter screen (AID 1259380). Further: nearly all actives have a fitted effect of over 30% in size. Further: potency means the concentration at half of the fitted maximal effect. In outline:
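CellTiter-Glo read, 30 min RT, same wells as bla assay; cells ER-beta-UAS-bla HEK293T; 16 hr compound, 37C; medium 2% charcoal-stripped FBS.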

For experiment [9], the target named is Androgen receptor (Homo sapiens) (UniProt P10275). Briefly: qHTS assay to identify small molecule agonists of the androgen receptor (AR) signaling pathway in the presence of an antagonist (AID 1259381; calls by dose curve; further: nearly all actives have a fitted effect of over 15% in size). In outline:
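Test compounds at 15 concentrations were incubated for 16hr with MDA-kb2 reporter cells in presence of 3.0uM nilutamide (final). Signal: ONE-Glo luciferase luminescence.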

Experiment [10] in a line: qHTS assay to identify small molecule antagonists of the estrogen receptor beta (ER-beta) signaling pathway - cell viability counter screen (AID 1259382). Further: nearly all actives have a fitted effect of over 55% in size. Further: potency means the concentration at half of the fitted maximal effect. In outline: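 In this multiplexed counter screen, cells were seeded at 2,000 per well in medium with 2% charcoal-stripped FBS and incubated 6 hr before compound and 1nM final E2 were added. Sixteen hours later, ATP-based luminescence reported viability.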

For experiment [11], the target named is Estrogen receptor (Homo sapiens) (UniProt P03372). Briefly: qHTS assay to identify small molecule agonists of the estrogen receptor alpha (ER-alpha) signaling pathway in the presence of an antagonist (AID 1259383; calls by dose curve; further: nearly all actives have a fitted effect of over 15% in size; further: potency means the concentration at half of the fitted maximal effect; on activation: top concentration of the series differs between compounds). In outline: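 Stably transfected VM7Luc4E2 reporter cells, kept 5 days in charcoal-stripped serum, received ICI-182,780 at 10.0nM final before compound addition. Following 22hr incubation at 37C and 5% CO2, luciferase signal was read by luminescence.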

The nature of experiment [12]: qHTS assay to identify small molecule agonists or antagonists of the thyroid stimulating hormone receptor (TSHR) signaling pathway - wild type cell line counter screen (AID 1259384; calls by dose curve). In outline: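 Wild-type Hek293 cells, 800/well, 18 h at 37C, then compound with Ro20-1724 for 30 min RT. cAMP by HTRF (cAMP-d2/anti-cAMP cryptate), 1 h RT, fluorescence read. 15 concentrations, triplicates.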

Experiment [13] in a line: qHTS assay to identify small molecule HDAC inhibitors - cell viability counter screen (AID 1259365). Further: nearly all actives have a fitted effect of over 50% in size. Further: potency means the concentration at half of the fitted maximal effect. In outline:
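Wild-type HCT-116 cells were seeded at 1,500 per well, incubated overnight at 37 C, then exposed to compounds in DMSO for 2hr. Viability was read by CellTiter-Glo luminescence after 30min at room temperature.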

Experiment [14] concerns the target Thyrotropin receptor (Homo sapiens) (UniProt P16473). Description: qHTS assay to identify small molecule antagonists of the thyroid stimulating hormone receptor (TSHR) signaling pathway (AID 1259385; calls by dose curve; further: nearly all actives have a fitted effect of over 20% in size; further: potency means the concentration at half of the fitted maximal effect). In outline:
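TSHR-HEK293 cells (800/well) plated 18 h, then compounds with Ro20-1724 and TSH at 1.5 ng/mL final, 30 min at room temperature. cAMP quantified by HTRF (cAMP-d2/anti-cAMP-cryptate, 1 h); 15 concentrations in triplicate.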

Experiment [15] concerns the target Estrogen receptor beta (Homo sapiens) (UniProt Q92731). Description: qHTS assay to identify small molecule antagonists of the estrogen receptor beta (ER-beta) signaling pathway (AID 1259378; active means well fitted inhibition curve with a large enough effect in the signal ratio in the repeat runs, not every such curve was filed as active; the % refers to the signal ratio; further: potency means the concentration at half of the fitted maximal effect). In outline: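 ER-beta-UAS-bla HEK293T cells in 2% charcoal-stripped FBS medium treated with compound plus 1nM final 17-beta-estradiol for 16 hr at 37C. Beta-lactamase reporter read by FRET substrate fluorescence after 2 hours at room temperature.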

Experiment [16] in a line: qHTS assay to identify small molecule phospholipidosis (PLD) inducers (AID 1259344; active means well fitted curve in the direction sought with a large enough effect; an effect the other way counts as inactive or inconclusive). In outline:
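Quantitative HTS in HepG2: compound plus LipidTOX Red dye for 24 h, paraformaldehyde fixation with Hoechst 33342, widefield high-content imaging; amiodarone as positive and DMSO as negative control.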

The target in experiment [17] is Estrogen receptor beta (Homo sapiens) (UniProt Q92731). Description: qHTS assay to identify small molecule agonists of the estrogen receptor beta (ER-beta) signaling pathway (AID 1259377; active means well fitted activation curve with a large enough effect in the signal ratio in the repeat runs, not every such curve was filed as active; the % refers to the signal ratio). In outline:
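ER-beta-UAS-bla HEK293T (GripTite) cells carrying a UAS-driven beta-lactamase reporter, in medium with 2% charcoal-stripped FBS, were exposed to compounds for 16 hr at 37C; LiveBLAzer B/G FRET substrate was then added and fluorescence read after 2 hours at room temperature.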

Results filed as inconclusive are left out. Calls of active or inactive are those of the source. Unless noted, the call rests on the fitted dose curve; in most records, active means well fitted curve in the direction sought with a large enough effect in the repeat runs; inconclusive means weak or mixed curves; inactive means no such curve, though single readings can be large; an effect the other way counts as inactive or inconclusive.

Thyrotropin receptor (Homo sapiens), sequence (P16473 whole entry, looked up): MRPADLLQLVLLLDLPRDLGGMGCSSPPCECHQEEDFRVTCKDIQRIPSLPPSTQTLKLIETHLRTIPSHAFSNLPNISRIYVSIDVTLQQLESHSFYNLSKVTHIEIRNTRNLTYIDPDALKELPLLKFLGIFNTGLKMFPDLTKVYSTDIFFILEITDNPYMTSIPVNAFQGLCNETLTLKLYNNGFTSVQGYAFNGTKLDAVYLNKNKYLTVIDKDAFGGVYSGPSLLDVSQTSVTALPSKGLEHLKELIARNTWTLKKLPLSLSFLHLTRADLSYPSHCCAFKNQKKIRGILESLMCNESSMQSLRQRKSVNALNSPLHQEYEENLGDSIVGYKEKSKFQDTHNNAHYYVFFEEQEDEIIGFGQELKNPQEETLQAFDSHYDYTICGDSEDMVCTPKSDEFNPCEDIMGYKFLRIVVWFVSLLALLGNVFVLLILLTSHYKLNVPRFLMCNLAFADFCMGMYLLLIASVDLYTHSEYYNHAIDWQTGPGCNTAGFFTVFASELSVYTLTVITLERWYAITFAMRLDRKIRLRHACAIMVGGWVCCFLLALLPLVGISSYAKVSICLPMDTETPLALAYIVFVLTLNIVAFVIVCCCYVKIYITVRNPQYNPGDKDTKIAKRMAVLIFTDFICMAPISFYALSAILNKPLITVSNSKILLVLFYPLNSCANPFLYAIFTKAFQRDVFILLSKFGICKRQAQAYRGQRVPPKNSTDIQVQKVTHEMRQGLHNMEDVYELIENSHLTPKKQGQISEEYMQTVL
Estrogen receptor beta (Homo sapiens), sequence (Q92731 whole entry, looked up): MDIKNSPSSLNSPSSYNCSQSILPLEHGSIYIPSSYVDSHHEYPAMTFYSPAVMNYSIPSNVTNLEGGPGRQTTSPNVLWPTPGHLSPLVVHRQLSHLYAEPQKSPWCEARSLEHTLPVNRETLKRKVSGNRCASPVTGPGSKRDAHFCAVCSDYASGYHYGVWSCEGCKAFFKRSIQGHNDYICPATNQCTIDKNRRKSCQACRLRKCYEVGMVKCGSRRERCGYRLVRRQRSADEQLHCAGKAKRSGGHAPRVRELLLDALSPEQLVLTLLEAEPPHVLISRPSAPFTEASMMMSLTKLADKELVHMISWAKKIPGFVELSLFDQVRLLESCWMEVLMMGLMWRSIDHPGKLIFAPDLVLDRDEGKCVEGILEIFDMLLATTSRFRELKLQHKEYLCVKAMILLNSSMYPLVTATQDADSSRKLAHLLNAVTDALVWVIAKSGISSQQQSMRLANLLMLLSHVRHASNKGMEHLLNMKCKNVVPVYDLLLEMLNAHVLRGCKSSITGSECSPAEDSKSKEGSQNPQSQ
Estrogen receptor (Homo sapiens), sequence (P03372 whole entry, looked up): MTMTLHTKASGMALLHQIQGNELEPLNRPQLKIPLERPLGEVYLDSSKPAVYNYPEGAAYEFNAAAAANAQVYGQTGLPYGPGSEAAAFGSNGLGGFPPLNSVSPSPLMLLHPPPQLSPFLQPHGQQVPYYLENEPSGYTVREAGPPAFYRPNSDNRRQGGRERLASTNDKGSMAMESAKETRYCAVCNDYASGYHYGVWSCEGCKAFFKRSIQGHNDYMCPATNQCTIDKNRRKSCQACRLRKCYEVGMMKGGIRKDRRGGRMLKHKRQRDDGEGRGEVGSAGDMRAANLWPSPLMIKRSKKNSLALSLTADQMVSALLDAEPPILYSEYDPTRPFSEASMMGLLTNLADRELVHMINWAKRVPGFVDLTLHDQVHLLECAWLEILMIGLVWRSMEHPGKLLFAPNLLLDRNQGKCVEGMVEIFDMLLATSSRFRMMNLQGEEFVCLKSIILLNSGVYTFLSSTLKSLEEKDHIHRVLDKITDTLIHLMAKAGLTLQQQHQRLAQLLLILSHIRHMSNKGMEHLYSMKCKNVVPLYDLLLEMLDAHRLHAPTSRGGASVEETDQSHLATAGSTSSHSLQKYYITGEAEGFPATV
Androgen receptor (Homo sapiens), sequence (P10275 whole entry, looked up): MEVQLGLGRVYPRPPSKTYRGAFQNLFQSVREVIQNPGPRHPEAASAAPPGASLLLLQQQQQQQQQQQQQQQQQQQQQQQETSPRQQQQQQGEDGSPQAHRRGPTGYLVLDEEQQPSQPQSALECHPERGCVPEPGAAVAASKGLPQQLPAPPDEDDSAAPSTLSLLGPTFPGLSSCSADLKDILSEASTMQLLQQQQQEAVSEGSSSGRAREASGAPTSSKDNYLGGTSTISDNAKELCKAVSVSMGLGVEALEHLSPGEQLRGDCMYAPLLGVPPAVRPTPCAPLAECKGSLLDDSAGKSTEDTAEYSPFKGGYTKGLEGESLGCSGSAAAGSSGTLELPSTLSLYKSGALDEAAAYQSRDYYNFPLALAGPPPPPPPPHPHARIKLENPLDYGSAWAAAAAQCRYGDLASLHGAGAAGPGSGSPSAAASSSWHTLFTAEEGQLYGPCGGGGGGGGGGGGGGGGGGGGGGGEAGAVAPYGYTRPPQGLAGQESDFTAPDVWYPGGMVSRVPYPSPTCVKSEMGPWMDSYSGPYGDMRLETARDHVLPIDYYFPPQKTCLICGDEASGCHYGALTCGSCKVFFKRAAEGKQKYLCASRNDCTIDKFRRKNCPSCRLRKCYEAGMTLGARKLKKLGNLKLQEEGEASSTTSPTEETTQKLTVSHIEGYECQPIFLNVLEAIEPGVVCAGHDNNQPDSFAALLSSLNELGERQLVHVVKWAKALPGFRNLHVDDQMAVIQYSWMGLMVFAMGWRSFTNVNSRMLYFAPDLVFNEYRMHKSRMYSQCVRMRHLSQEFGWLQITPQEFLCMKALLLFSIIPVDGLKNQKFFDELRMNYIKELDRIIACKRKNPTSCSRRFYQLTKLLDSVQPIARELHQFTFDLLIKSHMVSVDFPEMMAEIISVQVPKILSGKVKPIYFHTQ

On to `CCCN(CCC)C(=O)C(CCC(=O)OCCCN1CCN(CCOC(=O)Cc2c(C)n(C(=O)c3ccc(Cl)cc3)c3ccc(OC)cc23)CC1)NC(=O)c1ccccc1` (configuration not stated), for which the Potency in experiment [1] was 13.3 µM (active); in [3] it was 11.9 µM (active); in experiment [4], 10.6 µM (active); in [6] it was 9.44 µM (active); in experiment [8], 10.6 µM (active); in experiment [10], 13.3 µM (active). Also, the Potency in experiment [11] was 11.9 µM (active). The Potency entry in [2], in [5], in experiment [7] and in experiment [9] was “inactive” in each case. For the same compound, in experiment [12], the result was inactive.

As for `CC[C@H]1O[C@]2(CC[C@@H]1C)C[C@@H]1C[C@@H](C/C=C(\C)C[C@@H](C)/C=C/C=C3\CO[C@@H]4[C@H](O)C(C)=C[C@@H](C(=O)O1)[C@]34O)O2`, the Potency entry in experiment [1], in [2], in experiment [13], in experiment [4], in experiment [5] and in experiment [6] was “inactive” in each case. For the same compound, the Potency entry in [11] and in [14] was “inactive” in each case. Also, the Potency was 60.6 µM (active) in [7] and 24.1 µM (active) in experiment [8]. The call in experiment [12] was inactive.

With `CCCCCCCC[P+](CCCCCCCC)(CCCCCCCC)CCCCCCCC`, the Potency is 21.6 µM (active) in [1]; 12.1 µM (active) in [3]; 17.1 µM (active) in experiment [4]; 0.483 µM (active) in [6]; 2.42 µM (active) in experiment [7]; 8.58 µM (active) in experiment [8]. Moreover, the Potency was 10.8 µM (active) in experiment [10] and 68.2 µM (active) in experiment [14]. The Potency entry in experiment [2], in experiment [5] and in [11] was “inactive” throughout. Besides, the compound was called inactive in experiment [12].

On to `Cc1cc2c(cc1C(F)(F)F)N(C(=O)Nc1ccc(Oc3cccnc3C)nc1)CC2`, for which the Potency result in experiment [1], in experiment [2], in experiment [3], in experiment [4], in experiment [5] and in experiment [10] was “inactive” in each case. Further, the Potency entry in experiment [11] was “inactive”. In addition, the Potency in experiment [15] is 19.6 µM (active); in experiment [7], 55.3 µM (active).

In the case of `CO[Si](CCCNc1ccccc1)(OC)OC`, the Potency result in experiment [1], in experiment [2], in [3], in experiment [4], in experiment [5] and in experiment [7] was “inactive” in each case. Besides, the Potency entry in experiment [8], in experiment [10] and in [14] was “inactive” each time. For the same compound, the result in [12] was inactive.

For the compound `O=C(N/N=C/c1ccccc1O)c1ccncc1`, the Potency result in [1], in [16], in [13], in [3], in [4] and in [5] was “inactive” throughout. For the same compound, the Potency entry in experiment [17], in experiment [7], in experiment [10], in experiment [11] and in experiment [14] was “inactive” throughout. Further, the Potency in [2] was 23.7 µM (active); in experiment [6] it was 0.473 µM (active); in experiment [15], 2.11 µM (active). Further, the outcome in [12] was inactive.

Turning to `CNc1ccc(O)cc1`, the Potency in [1] was 21.6 µM (active); in experiment [13] it was 48.5 µM (active); in experiment [3], 12.2 µM (active); in experiment [4], 15.3 µM (active); in [7], 61 µM (active); in experiment [8], 30.6 µM (active). Also, the Potency in experiment [10] is 61 µM (active). Moreover, in experiment [5], the Potency result was “inactive”.
